Screens deposited in PubChem BioAssay by National Center for Advancing Translational Sciences (NCATS).
FEN1 inh: blocks human flap endonuclease 1. P39748. Recombinant FEN1 flap cleavage, fluorescence, 15 min. Potency, µM (doses to about 114 µM), for the others: at the highest dose activity change, negative = inhibition, hits mostly inhibitors. 390,000 tested, 0.35% active. AID 588795; also: nearly all actives have a fitted effect of over 65% in size
Target sequence (P39748 whole entry, looked up): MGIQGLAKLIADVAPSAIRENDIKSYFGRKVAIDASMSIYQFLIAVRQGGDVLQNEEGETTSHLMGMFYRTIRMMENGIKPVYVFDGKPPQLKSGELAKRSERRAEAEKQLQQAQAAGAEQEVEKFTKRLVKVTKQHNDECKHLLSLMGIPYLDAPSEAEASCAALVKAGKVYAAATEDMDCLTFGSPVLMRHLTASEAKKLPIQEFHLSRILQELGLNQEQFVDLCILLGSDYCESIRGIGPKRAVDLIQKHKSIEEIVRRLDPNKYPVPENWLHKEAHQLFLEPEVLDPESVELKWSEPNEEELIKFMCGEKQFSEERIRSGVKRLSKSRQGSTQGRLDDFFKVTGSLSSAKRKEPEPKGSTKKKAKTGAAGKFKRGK
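Quantitative HTS format: each compound was titrated, incubated with 10 nM nuclease for 15 min at room temperature, then challenged with flap substrate at 50 nM final. Signal change over 15 min gave concentration–effect curves.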
TDP1 inh: inhibitors of human tyrosyl-DNA phosphodiesterase TDP1; Q9NUW8; recombinant TDP1, AlphaScreen DNA substrate cleavage; Potency, µM (series often up to 130 µM), for the others: at the highest dose activity change, negative = inhibition, actives largely listed as inhibitors; 350,000 tested, 0.28% active; also: nearly all actives have a fitted effect of over 40% in size
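AlphaScreen read-out: signal falls as enzyme removes the 3' tyrosine-FITC from a 5'-biotinylated DNA oligo (15 nM, 5 min, RT). Enzyme was E. coli-made recombinant Tdp1 at 1 nM, exposed to compound for 15 min beforehand; beads 10 ug/ml, 10 min.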
RECQ1 inh-1: blocks DNA unwinding by human RECQ1; 240,000 tested, 0.54% active; Potency, µM (series often up to 57.3 µM), for the others: at the highest dose activity, negative = inhibition, actives largely listed as inhibitors; P46063; RECQ1 DNA unwinding, red fluorescence kinetic read; AID 2549;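 also: plate controls were vehicle for no effect and no enzyme for full effect; nearly all actives have a fitted effect of over 30% in size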
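50 nM RECQ1T1 preincubated 15 min with compound in Tris pH 8.0 buffer with MgCl2, DTT, Tween-20 and 2.5 ug/ml poly(dI-dC); started with 200 nM TAMRA/BHQ-2 forked duplex and 2 mM ATP. Unwinding read as fluorescence (525/598 nm), two reads 2 h apart.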
APE1 inh: APE1 (human) endonuclease inhibition; Potency, µM (top dose mostly 65.8 µM), inactives show at the top dose activity change, negative = inhibition, hits mostly inhibitors; recombinant APE1, TAMRA/BHQ-2 abasic DNA cleavage fluorescence; AID 2517; 350,000 tested, 0.35% active;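 also: plate controls were vehicle for no effect and reference inhibitor for full effect; nearly all actives have a fitted effect of over 55% in size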
Target sequence (P27695 whole entry, looked up): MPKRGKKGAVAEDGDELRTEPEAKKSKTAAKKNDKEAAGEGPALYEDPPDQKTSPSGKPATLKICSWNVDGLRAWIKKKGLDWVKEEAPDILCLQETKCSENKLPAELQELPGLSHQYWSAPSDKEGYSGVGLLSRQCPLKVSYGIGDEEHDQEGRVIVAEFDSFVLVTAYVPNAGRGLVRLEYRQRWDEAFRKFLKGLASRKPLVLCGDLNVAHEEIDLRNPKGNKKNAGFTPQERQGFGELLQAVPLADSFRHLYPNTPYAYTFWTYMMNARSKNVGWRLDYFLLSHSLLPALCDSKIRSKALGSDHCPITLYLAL
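Quantitative HTS: incision of a TAMRA/BHQ-2 double-stranded substrate bearing a tetrahydrofuran abasic site by 0.75 nM APE1 raises fluorescence. Substrate 50 nM final, added after 15 min compound preincubation at room temperature; progress as third-minus-first kinetic read difference.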
BLM helicase inh: blocks DNA unwinding by human BLM helicase; P54132; recombinant BLM DNA unwinding, fluorescence dequenching; Potency, µM (highest dose often 56.1 µM), inactives show at the top dose activity change, negative = inhibition, usual class: inhibitors; 350,000 tested, 0.2% active;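 also: plate controls were vehicle for no effect and no enzyme for full effect; nearly all actives have a fitted effect of over 35% in size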
RECQ1 inh conf: confirmation of human RECQ1 helicase inhibitors. shares compounds with RECQ1 inh-1. RECQ1 helicase DNA unwinding, fluorescence. Potency, µM (doses to about 229 µM), for inactives: at the top dose activity change, negative = inhibition, actives largely listed as inhibitors. 610 tested, 28% active. AID 2708; also: nearly all actives have a fitted effect of over 45% in size
ADP FP counter: ADP displacement flagged in RECQ1 inhibitor counter-screen | shares compounds with RECQ1 inh-1 | ADP fluorescence polarization displacement counterscreen | Potency, µM (series often up to 228 µM), without a hit: top-dose activity change, negative = inhibition, hits mostly inhibitors | 530 tested, 27% active | AID 2711; also: nearly all actives have a fitted effect of over 45% in size
RECQ1 inh-2: confirmation of human RECQ1 helicase inhibitors. shares compounds with RECQ1 inh-1. recombinant RECQ1 DNA unwinding, red fluorescence. Potency, µM (titrated, usually from 119 µM), without a hit: top-dose activity, negative = inhibition, actives largely listed as inhibitors. 1,100 tested, 15% active; also: nearly all actives have a fitted effect of over 50% in size
The depositor's hits bear a star; [ ] = dose if it differs, or a comment. Most compounds without a hit are left out; they make up all but 0.92% or so of the library. Calls follow the shape of the dose curve; as a rule, active = well fitted curve in the direction sought with a large enough effect; inconclusive = small, poorly fitted or top-dose-only effect, or another doubt; inactive = no such curve, though single readings can be large; an effect the other way counts as inactive or inconclusive. Unless noted, % is scaled to controls: 0 for no effect and ±100 for the full control effect; potency is read from the fitted curve at half-maximal effect.

CCOC(=O)N/N=C1/C[C@@H](O)[C@@H](O)[C@@H]2[C@@H]3C(=O)N(Cc4ccc5c(c4)OCO5)C(=O)[C@H]3CC[C@@H]12 was read as TDP1 inh 7%[21 µM], RECQ1 inh-1 inactive[11.5 µM], APE1 inh inconclusive and BLM helicase inh 4%[12.4 µM].
`O=C(Cn1c(=O)n(Cc2ccccc2)c(=O)c2sc3ccccc3c21)Nc1ccc(F)cc1` gave FEN1 inh 3%, TDP1 inh 4% and BLM helicase inh -19%.
For COc1ccc(Oc2ncc3nc(CCc4ccccc4)c(=O)n(CCC#N)c3n2)cc1 the results were RECQ1 inh-1 -12%, APE1 inh 9% and BLM helicase inh -6%.
`Cc1ccc(-n2nnc(-c3nccs3)n2)cc1` gave FEN1 inh -8%, TDP1 inh 3%, RECQ1 inh-1 0.89µM*, APE1 inh inconclusive, BLM helicase inh 3%, RECQ1 inh conf 12%[114 µM], ADP FP counter 32%[91.9 µM] and RECQ1 inh-2 0%.
Screening O=C(Cc1cccs1)Nc1ccc(S(=O)(=O)Nc2ncccn2)cc1 returned FEN1 inh inconclusive, RECQ1 inh-1 inconclusive, APE1 inh inconclusive, BLM helicase inh -19% and RECQ1 inh-2 inconclusive.
For CC1CN(S(=O)(=O)c2ccc(C(=O)Nc3ccc(S(=O)(=O)Nc4nccs4)cc3)cc2)CC(C)O1 (configuration not stated) the results were FEN1 inh -3%, TDP1 inh 4%, RECQ1 inh-1 7%, APE1 inh -11%, BLM helicase inh -3%, RECQ1 inh conf -4% and ADP FP counter 7%.
For O=C(C[n+]1ccccc1)c1ccc(O)c(O)c1 the results were FEN1 inh 11%.
Screening Cc1ccc(-c2nnc(-c3cccc4ccccc34)o2)cc1 returned FEN1 inh 3%.
`C/C(=N\N=C(c1ccccc1)c1ccccc1)c1cccs1` gave FEN1 inh 7%, TDP1 inh 4%, RECQ1 inh-1 18µM*, APE1 inh -1%, BLM helicase inh -9%, RECQ1 inh conf -4%[114 µM] and ADP FP counter -9%[91.9 µM].
Screening CCn1c(NN)nc2sc3c(c2c1=O)CCC3 returned FEN1 inh -10%, TDP1 inh 0%, RECQ1 inh-1 inconclusive, APE1 inh 0%, BLM helicase inh -16% and RECQ1 inh-2 -11%.
Screening Cc1ccnc(NS(=O)(=O)c2ccc(NC(=O)Cc3ccc(F)cc3)cc2)n1 returned FEN1 inh -3%, APE1 inh -6% and BLM helicase inh 1%.
`CCCc1cc(=O)oc2c(CN3CCCC3)c(O)ccc12` gave FEN1 inh -1%, TDP1 inh -2%, RECQ1 inh-1 -9%, APE1 inh -2% and BLM helicase inh -1%.
`O=C(O)/C(=C\c1ccccc1Cl)c1ccc(S(=O)(=O)N2CCCCC2)s1` gave FEN1 inh -5%, TDP1 inh -3%, RECQ1 inh-1 3%, APE1 inh 24%, BLM helicase inh -16%, RECQ1 inh conf 126µM* and ADP FP counter -9%.
`COc1ccc2[nH]c(=O)c(CN(Cc3ccco3)Cc3nnnn3Cc3ccccc3)cc2c1` gave FEN1 inh -5%, TDP1 inh 7%, RECQ1 inh-1 inactive, APE1 inh 2% and BLM helicase inh -1%.
For CCn1c(CSc2nnc(-c3ccncc3)n2C)nc2cc(C(=O)O)ccc21 the results were FEN1 inh inconclusive, TDP1 inh -2%, RECQ1 inh-1 14µM*, APE1 inh -10%, BLM helicase inh -6%, RECQ1 inh conf 40µM*, ADP FP counter 7.1µM* and RECQ1 inh-2 79µM*.
Screening Cn1c(N)c(C(=O)COC(=O)CSc2ccc(Cl)cc2)c(=O)n(C)c1=O returned FEN1 inh -5%, TDP1 inh 0%, RECQ1 inh-1 8%, APE1 inh 18% and BLM helicase inh 3%.
COc1cc(CCN2C(=O)N[C@@H](c3ccccc3)C(C(C)=O)=C2C)cc(OC)c1OC was read as TDP1 inh 2%, RECQ1 inh-1 inactive, APE1 inh 16% and BLM helicase inh 4%.
Cc1cccn2c(=O)c3cc(S(=O)(=O)c4ccc(F)cc4)c(=N)n(Cc4ccco4)c3nc12 was read as FEN1 inh 3%, TDP1 inh -4%, RECQ1 inh-1 107%, APE1 inh -1% and BLM helicase inh -14%.
CCOc1ccc(C(=O)Nc2cc(-c3nc4ccccc4[nH]3)ccc2Cl)cc1[N+](=O)[O-] was read as FEN1 inh inconclusive, RECQ1 inh-1 inconclusive, APE1 inh inconclusive, BLM helicase inh inconclusive and RECQ1 inh-2 56µM*.
COc1ccc(NC(=O)Cn2c(=O)n(Cc3ccccc3Cl)c(=O)c3cc(OC)c(OC)cc32)cc1OC was read as FEN1 inh 0%, TDP1 inh 2% and BLM helicase inh -4%.
For CCOc1cc(NC(=O)c2cnccn2)c(OCC)cc1NC(=O)c1cccc(F)c1 the results were TDP1 inh 0%, RECQ1 inh-1 -2%, APE1 inh -1%, BLM helicase inh -1%, RECQ1 inh conf 9% and ADP FP counter inconclusive.
For COc1cc(/C=C/C(=O)Nc2nc3ccc(S(=O)(=O)N(C)C)cc3s2)cc(OC)c1OC the results were FEN1 inh 0%, TDP1 inh 3%, RECQ1 inh-1 6.3µM*, APE1 inh -6%, BLM helicase inh 5µM* and RECQ1 inh-2 2.2µM*.
For CC(=O)n1cc([C@H]2C=C(C(=O)Nc3ccccc3)O[C@@H](OCc3ccc(CO)cc3)C2)c2ccccc21 the results were FEN1 inh -1%, TDP1 inh 6%, RECQ1 inh-1 0.35µM*, APE1 inh -6%, BLM helicase inh -8%, RECQ1 inh conf 3%[114 µM] and ADP FP counter 4%[91.9 µM].
